According to PubChem BioAssay AID1159580 (chemical genetic matrix, 2015):
Among all 5,500 compounds or so, about 2,000 (36%) were called active. About 18% were inconclusive and are not listed. Rule as the data show it: active = normalized growth mostly below about 0.91 (no sharp cut-off); inconclusive = no clear call, values can overlap the other calls; inactive = mostly above about 0.92. Some of the results follow.

Test: chemical genetic growth profiling, strain panel (AID 1159580);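 also: tested at 20 µM; growth read once vehicle control cultures reached saturation at 30 °C; 1 = growth at the plate median or of vehicle wells; lower values mean less growth of the strain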
Details: S. cerevisiae deletion strains, growth OD

Measured: normalized growth

CC1(C)C(=O)CC[C@@]2(C)C1C[C@@H](O)[C@@]1(C)C3=CC(=O)O[C@@H](c4ccoc4)[C@]3(C)CCC21 (stereo partly drawn)
inactive: locus YAL021C, strain ccr4, stronger effect = lower value 1.02 | locus YAL026C, strain drs2, stronger effect = lower value 1.02 | locus YAL030W, strain snc1, stronger effect = lower value 1.02 | locus YBL061C, strain skt5, stronger effect = lower value 1.03 | locus YBR009C, strain hhf1, stronger effect = lower value 1.01 | locus YBR021W, strain FUR4, stronger effect = lower value 0.967 | locus YBR023C, strain chs3, stronger effect = lower value 1.02 | locus YBR171W, strain sec66, stronger effect = lower value 1.04 | locus YBR229C, strain ROT2, stronger effect = lower value 1.01 | locus YBR231C, strain swc5, stronger effect = lower value 1.01 | locus YBR279W, strain paf1, stronger effect = lower value 1.01 | locus YCL011C, strain gbp2, stronger effect = lower value 1.02 | locus YCL016C, strain dcc1, stronger effect = lower value 1.02 | locus YCL029C, strain bik1, stronger effect = lower value 0.999 | locus YCL069W, strain vba3, stronger effect = lower value 1.02 | locus YCR088W, strain abp1, stronger effect = lower value 1.02 | locus YDL005C, strain med2, stronger effect = lower value 1.05 | locus YDL035C, strain GPR1, stronger effect = lower value 1.01 | locus YDL040C, strain nat1, stronger effect = lower value 1.02 | locus YDL074C, strain BRE1, stronger effect = lower value 1.01 | locus YDL101C, strain DUN1, stronger effect = lower value 1.03 | locus YDL134C, strain PPH21, stronger effect = lower value 1.03 | locus YDL185W, strain tfp1, stronger effect = lower value 1.02 | locus YDL192W, strain arf1, stronger effect = lower value 0.987 | locus YDR001C, strain nth1, stronger effect = lower value 1.03 | locus YDR069C, strain doa4, stronger effect = lower value 1.01 | locus YDR101C, strain arx1, stronger effect = lower value 0.963 | locus YDR137W, strain rgp1, stronger effect = lower value 1.05 | locus YDR159W, strain sac3, stronger effect = lower value 1.05 | locus YDR162C, strain NBP2, stronger effect = lower value 1.01 | locus YDR195W, strain ref2 0.982 | locus YDR297W, strain sur2, stronger effect = lower value 1.02 | locus YDR318W, strain mcm21, stronger effect = lower value 1.01 | locus YDR334W, strain swr1, stronger effect = lower value 1.02 | locus YDR335W, strain msn5, stronger effect = lower value 1.01 | locus YDR388W, stronger effect = lower value 1 | locus YDR392W, strain spt3, stronger effect = lower value 1.03 | locus YDR502C, strain sam2, stronger effect = lower value 1.02 | locus YEL003W, strain gim4, stronger effect = lower value 1.02 | locus YEL037C, strain rad23, stronger effect = lower value 1.02 | locus YEL061C, strain CIN8 (second series), stronger effect = lower value 1.03 | locus YEL061C, strain CIN8, stronger effect = lower value 1 | locus YER015W, strain faa2, stronger effect = lower value 1.01 | locus YER016W, strain bim1, stronger effect = lower value 1.03 | locus YER110C, stronger effect = lower value 1 | locus YER111C, strain swi4, stronger effect = lower value 1.02 | locus YER155C, strain BEM2 (second series), stronger effect = lower value 1.03 | locus YER155C, strain BEM2, stronger effect = lower value 0.997 | locus YER167W, strain BCK2, stronger effect = lower value 0.989 | locus YFR010W, strain ubp6, stronger effect = lower value 1.01 | locus YGL078C, strain dbp3, stronger effect = lower value 1.03 | locus YGL086W, strain mad1, stronger effect = lower value 0.998 | locus YGL167C, strain pmr1, stronger effect = lower value 1.04 | locus YGL173C, strain kem1, stronger effect = lower value 1.03 | locus YGL227W, strain vid30, stronger effect = lower value 1.03 | locus YGL240W, strain doc1, stronger effect = lower value 1.02 | locus YGL248W, strain PDE1, stronger effect = lower value 1.03 | locus YGL253W, strain hxk2, stronger effect = lower value 1.01 | locus YGR135W, strain pre9, stronger effect = lower value 1.06 | locus YGR252W, strain gcn5, stronger effect = lower value 1 | locus YHR013C, strain ard1, stronger effect = lower value 1.03 | locus YHR027C, strain rpn1, stronger effect = lower value 1.02 | locus YHR079C, strain IRE1 (second series), stronger effect = lower value 0.998 | locus YHR094C, strain hxt1, stronger effect = lower value 0.991 | locus YHR129C, strain ARP1, stronger effect = lower value 1.01 | locus YHR142W, strain chs7, stronger effect = lower value 1.04 | locus YHR200W, strain rpn10, stronger effect = lower value 1 | locus YIL066C, strain RNR3, stronger effect = lower value 1 | locus YIL073C, strain SPO22, stronger effect = lower value 0.977 | locus YIL125W, strain kgd1, stronger effect = lower value 0.984 | locus YIR030C, strain dcg1, stronger effect = lower value 0.999 | locus YJL092W, strain hpr5, stronger effect = lower value 1.03 | locus YJL095W, strain BCK1 (second series), stronger effect = lower value 1.01 | locus YJL095W, strain BCK1, stronger effect = lower value 1.04 | locus YJL115W, strain asf1, stronger effect = lower value 1.04 | locus YJL129C, strain trk1, stronger effect = lower value 1.02 | locus YJL134W, strain LCB3, stronger effect = lower value 1 | locus YJL154C, strain vps35, stronger effect = lower value 1.02 | locus YJL164C, strain tpk1, stronger effect = lower value 1.02 | locus YJL166W, strain qcr8, stronger effect = lower value 1.02 | locus YJL168C, strain set2, stronger effect = lower value 1 | locus YJL187C, strain SWE1 (second series), stronger effect = lower value 1.04 | locus YJL187C, strain SWE1, stronger effect = lower value 1.02 | locus YKL009W, strain mrt4, stronger effect = lower value 1.02 | locus YKL068W, stronger effect = lower value 1 | locus YKL085W, strain MDH1 (second series), stronger effect = lower value 0.993 | locus YKL085W, strain MDH1, stronger effect = lower value 0.993 | locus YKL160W, strain elf1, stronger effect = lower value 1.02 | locus YKR001C, strain vps1, stronger effect = lower value 0.975 | locus YKR026C, strain gcn3, stronger effect = lower value 1.02 | locus YKR091W, strain srl3, stronger effect = lower value 1.03 | locus YLL001W, strain dnm1, stronger effect = lower value 1.03 | locus YLL026W, stronger effect = lower value 1.02 | locus YLL041C, strain sdh2, stronger effect = lower value 1 | locus YLR027C, strain aat2, stronger effect = lower value 1.02 | locus YLR039C, strain RIC1, stronger effect = lower value 1.05 | locus YLR058C, strain SHM2, stronger effect = lower value 1.01 | locus YLR102C, strain apc9, stronger effect = lower value 1.01 | locus YLR221C, strain rsa3, stronger effect = lower value 1.05 | locus YLR258W, strain gsy2, stronger effect = lower value 1.01 | locus YLR262C, strain YPT6 (second series), stronger effect = lower value 1.06 | locus YLR268W, strain sec22, stronger effect = lower value 0.976 | locus YLR320W, strain mms22, stronger effect = lower value 1.03 | locus YLR330W, strain CHS5, stronger effect = lower value 1 | locus YLR342W, strain FKS1, stronger effect = lower value 1.02 | locus YLR357W, strain rsc2, stronger effect = lower value 1.02 | locus YLR370C, strain arc18, stronger effect = lower value 1.02 | locus YLR371W, strain rom2, stronger effect = lower value 0.957 | locus YLR384C, strain iki3, stronger effect = lower value 1.03 | locus YLR418C, strain cdc73, stronger effect = lower value 1.05 | locus YML016C, strain PPZ1, stronger effect = lower value 1.01 | locus YML032C, strain rad52, stronger effect = lower value 0.987 | locus YML120C, strain ndi1, stronger effect = lower value 1.01 | locus YML124C, strain tub3, stronger effect = lower value 0.998 | locus YMR058W, strain fet3, stronger effect = lower value 1.01 | locus YMR078C, strain ctf18, stronger effect = lower value 1.01 | locus YMR125W, strain sto1, stronger effect = lower value 1.04 | locus YMR129W, stronger effect = lower value 1.03 | locus YMR205C, strain PFK2, stronger effect = lower value 1.05 | locus YMR223W, strain ubp8, stronger effect = lower value 1 | locus YMR231W, strain pep5, stronger effect = lower value 1.02 | locus YMR307W, strain GAS1, stronger effect = lower value 0.91 | locus YNL067W, strain RPL9B, stronger effect = lower value 1.04 | locus YNL071W, strain lat1, stronger effect = lower value 1.02 | locus YNL128W, strain TEP1, stronger effect = lower value 1.01 | locus YNL153C, strain GIM3, stronger effect = lower value 1.04 | locus YNL209W, strain ssb2, stronger effect = lower value 1.03 | locus YNL233W, strain BNI4, stronger effect = lower value 1.03 | locus YNL248C, strain rpa49, stronger effect = lower value 1.03 | locus YNL250W, strain rad50, stronger effect = lower value 1.03 | locus YNL271C, strain bni1, stronger effect = lower value 0.999 | locus YNL298W, strain CLA4, stronger effect = lower value 0.997 | locus YNL307C, strain MCK1, stronger effect = lower value 1.01 | locus YNL322C, strain KRE1 (second series), stronger effect = lower value 1.03 | locus YNR049C, strain mso1, stronger effect = lower value 1.02 | locus YNR052C, strain pop2, stronger effect = lower value 1.04 | locus YOL012C, strain htz1 0.777 | locus YOL147C, strain pex11, stronger effect = lower value 0.991 | locus YOR001W, strain rrp6, stronger effect = lower value 1.03 | locus YOR061W, strain CKA2, stronger effect = lower value 1.01 | locus YOR069W, strain VPS5, stronger effect = lower value 1.01 | locus YOR070C, strain gyp1, stronger effect = lower value 1.02 | locus YOR080W, strain dia2, stronger effect = lower value 1.02 | locus YOR083W, strain WHI5, stronger effect = lower value 1.02 | locus YOR106W, strain vam3, stronger effect = lower value 1.05 | locus YOR136W, strain idh2, stronger effect = lower value 1.01 | locus YOR144C, strain elg1, stronger effect = lower value 0.997 | locus YOR184W, strain ser1, stronger effect = lower value 0.967 | locus YOR265W, strain rbl2, stronger effect = lower value 1.03 | locus YOR270C, strain vph1, stronger effect = lower value 1.04 | locus YOR290C, strain snf2, stronger effect = lower value 1.03 | locus YOR316C, strain cot1, stronger effect = lower value 1.01 | locus YPL051W, strain arl3, stronger effect = lower value 1.03 | locus YPL055C, strain LGE1, stronger effect = lower value 1.01 | locus YPL078C, strain atp4, stronger effect = lower value 1 | locus YPL106C, strain sse1, stronger effect = lower value 1.02 | locus YPL240C, strain hsp82, stronger effect = lower value 1.01 | locus YPL241C, strain CIN2, stronger effect = lower value 0.996 | locus YPR119W, strain clb2, stronger effect = lower value 0.995 | locus YPR141C, strain kar3, stronger effect = lower value 0.99 | locus YPR163C, strain tif3, stronger effect = lower value 0.992 | locus YPR167C, strain met16, stronger effect = lower value 1.01 | strain wtn01, stronger effect = lower value 0.965
